Active and inactive are the calls of the source. Rule for the calls: active = hit-call score of the fitted dose curve at least 0.9, where 1 is the maximum; inactive = score below 0.9.

This test in a line: APR_HepG2_p53Act_1hr: Apredica 1-hour HepG2 Assay for p53 Activation (AID 2282671). The settings on record: high-content imaging, actives raise or lower the signal. How it is done:
APR_HepG2_1hr is a cell-based, multiplexed-readout assay that uses HepG2, a human liver cell line, with measurements taken at 1 hour after chemical dosing in a 384-well plate.APR_HepG2_p53Act_1hr is one of 10 assay component(s) measured or calculated from the APR_HepG2_1hr assay. It is designed to make measurements of dna content, a form of viability reporter, as detected with fluorescence intensity signals by HCS Fluorescent Imaging technology.Data from the assay component APR_HepG2_p53Act_1hr was analyzed into 1 assay endpoint. This assay endpoint, APR_HepG2_p53Act_1hr, was analyzed with bidirectional fitting relative to DMSO as the negative control and baseline of activity. Using a type of viability reporter, measures of protein for gain or loss-of-signal activity can be used to understand the signaling at the pathway-level as they relate to the gene TP53. Furthermore, this assay endpoint can be referred to as a primary readout, because this assay has produced multiple assay endpoints where this one serves a signaling function. To generalize the intended target to other relatable targets, this assay endpoint is annotated to the dna binding intended target family, where the subfamily is tumor suppressor.
Cells were treated with dimethyl sulfoxide (DMSO) as a solvent control at a final concentration of 0.5% v/v or with compounds in DMSO with a resulting final DMSO concentration of 0.5% v/v. Compound treatment was done at concentrations of 0.39, 0.78, 1.56, 3.12, 6.24, 12.5, 25, 50, 100, and 200 uM in duplicate on each plate. Cells were treated with compounds for 1, 24, or 72 hr. Carbonyl […] m-chloro-phenylhydrazone (CCCP) and taxol were used as positive controls for mitochondrial function and cytoskeletal stability, respectively; DMSO served as the negative control for this experiment. Cells were fixed by the direct addition of 50 uL formaldehyde in Hank's Balanced Salt Solution (HBSS) to a final concentration of 3.7%. After incubation in the fixation medium for 30 min at room temperature (293-298 K), cells were rinsed twice with HBSS and treated with cell permeabilization buffer (16 uL of 0.5% Triton X-100) for 10 min at room temperature (293-298 K) before labeling. For mitochondrial membrane potential and mitochondrial measurements, pre-fixed cells were incubated with 50 uL of MitoTracker Red CMXRos (Invitrogen) at a concentration of 250 nM for 30 min before fixation. In the remaining cases, post-fixed cells were labeled by incubation with a multiplexed mixture of primary antibodies in HBSS for 60 min at room temperature (293-298 K) to detect immunoreactivity of c-Jun (1:500), phospho-histone H3 (1:100), phospho-histone H2A.x (1:200), p53 (1:400), alpha-tubulin (1:200) and Hoechst 33342 (2 ug/mL). Cells were labeled for multiplexed imaging on two separate plates: a) Hoechst 33342, MitoTracker Red, phospho-histone H3, and alpha-tubulin, and b) Hoechst 33342, phospho-histone H2A.x, and c-Jun. A final rinse with HBSS (50 uL) was performed before analysis. The primary and secondary antibodies for the proteins were phospho-histone H3 (rabbit anti-phospho-histone H3 and FITC-donkey anti-rabbit IgG), phospho-histone H2A.x (mouse anti-phospho-histone H2A.x and FITC-donkey anti-mouse IgG), c-Jun (rabbit anti-phospho-c-Jun and Cy3-donkey anti-rabbit IgG), p53 (sheep anti-p53 and Cy5-donkey anti-sheep IgG), alpha-tubulin (mouse anti-alpha-tubulin and Cy5-donkey anti-mouse IgG). These antibodies are available as the CellCiphr HepG2 assay kit (Millipore).Digital images of each well were captured using a Cellomics ArrayScan VTI (Thermo Scientific Cellomics) (0.8 NA objective, 0.63x optical coupler, and XF-93 filter set) at 20x magnification. The images were acquired using the autofocus feature of the ArrayScan instrument, which entails the following steps. First, the camera focuses on channel 1 (Hoechst 33342), where nuclei are identified. Second, a Z offset of 1 um is used for capturing mitochondria (MitoTracker Red). […]
For `COCCO`, the call was inactive.
In the case of `COC(=O)c1ccccc1S(=O)(=O)NC(=O)Nc1nc(OC(F)F)cc(OC(F)F)n1`, the outcome was inactive.
With `CCOC(=O)COc1cc(-n2ncc(C(F)(F)F)c(C)c2=O)c(F)cc1Cl`, the compound was classed as inactive.
Regarding `Oc1ccc(C(c2ccc(O)cc2)C(Cl)(Cl)Cl)cc1`, the call was inactive.
For the compound `CCCCOC(=O)C(C)Oc1ccc(Oc2ccc(C(F)(F)F)cn2)cc1` (stereo not given), the result was inactive.
As for `COC(=O)c1ccccc1C(=O)O`, the entry is “inactive”; as for `COC(=O)c1cccc(C)c1S(=O)(=O)NC(=O)Nc1nc(OCC(F)(F)F)nc(N(C)C)n1`, “inactive”; as for `CCCCCCC(C)OC(=O)COc1nc(F)c(Cl)c(N)c1Cl` (stereo not given), “inactive”.
As for `CCOC(=O)[C@H](C)Oc1ccc(Oc2nc3ccc(Cl)cc3o2)cc1`, the entry is “inactive”.
In the case of `CCOC(=O)NCCOc1ccc(Oc2ccccc2)cc1` it was “inactive”.
As for `COC(=O)c1ccc(I)cc1S(=O)(=O)NC(=O)Nc1nc(C)nc(OC)n1`, the compound was classed as inactive.
As for `CC(C)(C)[C@@H](O)[C@@H](Cc1ccc(Cl)cc1)n1cncn1`, the compound was classed as inactive.
In the case of `CCSC(=O)N(CC(C)C)CC(C)C` it was “inactive”; in that of `CCC(O)=C1C(=O)CC(C(=O)O)CC1=O` (stereo not given), “inactive”.
`COc1nc(C)nc(NC(=O)NS(=O)(=O)c2ccccc2OCCCl)n1`: the compound was called inactive.
As for `OB(O)O`, the entry is “inactive”.
As for `CCN(Cc1c(F)cccc1Cl)c1c([N+](=O)[O-])cc(C(F)(F)F)cc1[N+](=O)[O-]`, the entry is “inactive”; as for `CCCCC(CC)CN1C(=O)C2C3C=CC(C3)C2C1=O` (stereo not given), “inactive”; as for `COC(=O)c1c(Cl)nn(C)c1S(=O)(=O)NC(=O)Nc1nc(OC)cc(OC)n1`, “inactive”.
As to `COC(=O)c1ccc(CNS(C)(=O)=O)cc1S(=O)(=O)NC(=O)Nc1nc(OC)cc(OC)n1`, the compound was classed as inactive.
As for `CC(C)(c1ccc(O)cc1)c1ccc(O)cc1`, the entry is “inactive”; as for `CCC(C)OC(=O)N1CCCCC1CCO` (stereo not given), “inactive”; as for `O=C(O)C1(C(=O)Nc2ccc(Cl)cc2Cl)CC1`, “inactive”.
With `CCCOC(=O)c1ccc(C(=O)OCCC)nc1`, the outcome was inactive.
`c1ccc(Nc2ccccc2)cc1`: the call was inactive.
In the case of `CC1(C)C(C=C(Cl)Cl)C1C(=O)OCc1cccc(Oc2ccccc2)c1` (stereo not given) it was “inactive”.
As for `C#CCOC(=O)[C@@H](C)Oc1ccc(Oc2ncc(Cl)cc2F)cc1`, the entry is “inactive”; as for `CCNc1nc(N)nc(Cl)n1`, “inactive”.
In the case of `Cc1nn(C)c(Oc2ccccc2)c1C=NOCc1ccc(C(=O)OC(C)(C)C)cc1` it was “inactive”; in that of `CCOC(=O)C(C)Oc1ccc(Oc2nc3ccc(Cl)cc3o2)cc1` (stereo not given), “inactive”; in that of `CSC(=O)c1cccc2nnsc12`, “inactive”.
With `CCCN(CCC)C(=O)SCC`, the outcome was inactive.
As to `CN(C)C(=O)Nc1ccc(Cl)c(Cl)c1`, the outcome was inactive.
As for `CCCCC(CC)COC(=O)c1ccccc1C(=O)O` (stereo not given), the entry is “inactive”; as for `CCCN(CCC)c1c([N+](=O)[O-])cc(C(F)(F)F)c(N)c1[N+](=O)[O-]`, “inactive”; as for `CCCOC(=O)NCCCN(C)C`, “inactive”.
For the compound `C=CCOC(Cn1ccnc1)c1ccc(Cl)cc1Cl` (stereo not given), the call was inactive.
As for `O=C(Nc1ccc([N+](=O)[O-])cc1Cl)c1cc(Cl)ccc1O`, the entry is “inactive”.
In the case of `COC(=O)CSc1cc(N=c2sc(=O)n3n2CCCC3)c(F)cc1Cl` it was “inactive”.
In the case of `CCCCOC(=O)[C@@H](C)Oc1ccc(Oc2ccc(C(F)(F)F)cn2)cc1` it was “inactive”.

These data come from PubChem BioAssay (EPA / NIEHS).
